From PubChem BioAssay AID1159580 (chemical genetic matrix, 2015)
About 2,000 (36%) of roughly 5,500 compounds were called active. About 18% were inconclusive and are not listed. Rule as the data show it: active = normalized growth mostly below about 0.91 (no sharp cut-off); inconclusive = no clear call, values can overlap the other calls; inactive = mostly above about 0.92. The list shows a part of the results.

Assay: chemical genetic growth profiling, strain panel (AID 1159580);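 also: tested at 20 µM; growth read once vehicle control cultures reached saturation at 30 °C; 1 = growth at the plate median or of vehicle wells; lower values mean less growth of the strain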
Conditions: growth OD

Measured: normalized growth

NC[C@H]1O[C@H](O[C@H]2[C@H](O)[C@@H](O[C@H]3O[C@H](CO)[C@@H](O)[C@H](N)[C@H]3O)[C@H](N)C[C@@H]2N)[C@H](N)C[C@@H]1O
inactive: S. cerevisiae deletion strains, locus YJR075W, strain HOC1, active compounds read low 1.01 | S. cerevisiae deletion strains, locus YKL009W, strain mrt4, active compounds read low 1.02 | S. cerevisiae deletion strains, locus YKL068W, active compounds read low 0.998 | S. cerevisiae deletion strains, locus YKL085W, strain MDH1 (second series), active compounds read low 1 | S. cerevisiae deletion strains, locus YKL085W, strain MDH1, active compounds read low 1 | S. cerevisiae deletion strains, locus YKL160W, strain elf1, active compounds read low 0.959 | S. cerevisiae deletion strains, locus YKL190W, strain CNB1, active compounds read low 0.994 | S. cerevisiae deletion strains, locus YKR001C, strain vps1, active compounds read low 0.968 | S. cerevisiae deletion strains, locus YKR026C, strain gcn3, active compounds read low 1.02 | S. cerevisiae deletion strains, locus YKR091W, strain srl3, active compounds read low 1.01 | S. cerevisiae deletion strains, locus YLL001W, strain dnm1, active compounds read low 0.987 | S. cerevisiae deletion strains, locus YLL026W, active compounds read low 1.01 | S. cerevisiae deletion strains, locus YLL041C, strain sdh2, active compounds read low 1.01 | S. cerevisiae deletion strains, locus YLR027C, strain aat2, active compounds read low 1 | S. cerevisiae deletion strains, locus YLR039C, strain RIC1, active compounds read low 1.01 | S. cerevisiae deletion strains, locus YLR058C, strain SHM2, active compounds read low 0.994 | S. cerevisiae deletion strains, locus YLR102C, strain apc9, active compounds read low 1.01 | S. cerevisiae deletion strains, locus YLR113W, strain HOG1, active compounds read low 0.978 | S. cerevisiae deletion strains, locus YLR221C, strain rsa3, active compounds read low 0.998 | S. cerevisiae deletion strains, locus YLR258W, strain gsy2, active compounds read low 1.01 | S. cerevisiae deletion strains, locus YLR262C, strain YPT6 (second series), active compounds read low 0.973 | S. cerevisiae deletion strains, locus YLR262C, strain YPT6, active compounds read low 1.05 | S. cerevisiae deletion strains, locus YLR268W, strain sec22, active compounds read low 1.04 | S. cerevisiae deletion strains, locus YLR320W, strain mms22, active compounds read low 1 | S. cerevisiae deletion strains, locus YLR330W, strain CHS5, active compounds read low 1.01 | S. cerevisiae deletion strains, locus YLR342W, strain FKS1 (second series), active compounds read low 1.02 | S. cerevisiae deletion strains, locus YLR342W, strain FKS1, active compounds read low 1.01 | S. cerevisiae deletion strains, locus YLR357W, strain rsc2, active compounds read low 0.991 | S. cerevisiae deletion strains, locus YLR370C, strain arc18, active compounds read low 1.03 | S. cerevisiae deletion strains, locus YLR371W, strain rom2, active compounds read low 1.02 | S. cerevisiae deletion strains, locus YLR384C, strain iki3, active compounds read low 1.02 | S. cerevisiae deletion strains, locus YLR418C, strain cdc73, active compounds read low 0.986 | S. cerevisiae deletion strains, locus YML016C, strain PPZ1, active compounds read low 0.996 | S. cerevisiae deletion strains, locus YML032C, strain rad52, active compounds read low 1.02 | S. cerevisiae deletion strains, locus YML120C, strain ndi1, active compounds read low 1.01 | S. cerevisiae deletion strains, locus YML124C, strain tub3, active compounds read low 1.01 | S. cerevisiae deletion strains, locus YMR058W, strain fet3, active compounds read low 1 | S. cerevisiae deletion strains, locus YMR078C, strain ctf18, active compounds read low 1.01 | S. cerevisiae deletion strains, locus YMR125W, strain sto1, active compounds read low 1.01 | S. cerevisiae deletion strains, locus YMR129W, active compounds read low 1.01 | S. cerevisiae deletion strains, locus YMR205C, strain PFK2, active compounds read low 0.965 | S. cerevisiae deletion strains, locus YMR223W, strain ubp8, active compounds read low 0.988 | S. cerevisiae deletion strains, locus YMR231W, strain pep5, active compounds read low 0.996 | S. cerevisiae deletion strains, locus YMR307W, strain GAS1, active compounds read low 1.01 | S. cerevisiae deletion strains, locus YNL067W, strain RPL9B, active compounds read low 0.99 | S. cerevisiae deletion strains, locus YNL071W, strain lat1, active compounds read low 1.01 | S. cerevisiae deletion strains, locus YNL128W, strain TEP1, active compounds read low 0.995 | S. cerevisiae deletion strains, locus YNL153C, strain GIM3, active compounds read low 0.994 | S. cerevisiae deletion strains, locus YNL183C, strain NPR1, active compounds read low 0.933 | S. cerevisiae deletion strains, locus YNL209W, strain ssb2, active compounds read low 1.01 | S. cerevisiae deletion strains, locus YNL233W, strain BNI4, active compounds read low 1.01 | S. cerevisiae deletion strains, locus YNL248C, strain rpa49, active compounds read low 0.956 | S. cerevisiae deletion strains, locus YNL250W, strain rad50, active compounds read low 1.01 | S. cerevisiae deletion strains, locus YNL271C, strain bni1, active compounds read low 1 | S. cerevisiae deletion strains, locus YNL298W, strain CLA4, active compounds read low 0.998 | S. cerevisiae deletion strains, locus YNL307C, strain MCK1, active compounds read low 1.01 | S. cerevisiae deletion strains, locus YNL322C, strain KRE1 (second series), active compounds read low 1 | S. cerevisiae deletion strains, locus YNL322C, strain KRE1, active compounds read low 1.01 | S. cerevisiae deletion strains, locus YNR049C, strain mso1, active compounds read low 1.02 | S. cerevisiae deletion strains, locus YNR052C, strain pop2, active compounds read low 1.01 | S. cerevisiae deletion strains, locus YOL006C, strain TOP1, active compounds read low 1.02 | S. cerevisiae deletion strains, locus YOL012C, strain htz1 1.38 | S. cerevisiae deletion strains, locus YOL147C, strain pex11, active compounds read low 1.01 | S. cerevisiae deletion strains, locus YOR001W, strain rrp6, active compounds read low 1.05 | S. cerevisiae deletion strains, locus YOR061W, strain CKA2, active compounds read low 1.01 | S. cerevisiae deletion strains, locus YOR069W, strain VPS5, active compounds read low 1.01 | S. cerevisiae deletion strains, locus YOR070C, strain gyp1, active compounds read low 1.02 | S. cerevisiae deletion strains, locus YOR080W, strain dia2, active compounds read low 1.01 | S. cerevisiae deletion strains, locus YOR083W, strain WHI5, active compounds read low 0.959 | S. cerevisiae deletion strains, locus YOR106W, strain vam3, active compounds read low 0.964 | S. cerevisiae deletion strains, locus YOR136W, strain idh2, active compounds read low 0.993 | S. cerevisiae deletion strains, locus YOR144C, strain elg1, active compounds read low 1.01 | S. cerevisiae deletion strains, locus YOR184W, strain ser1, active compounds read low 0.99 | S. cerevisiae deletion strains, locus YOR231W, strain MKK1, active compounds read low 0.971 | S. cerevisiae deletion strains, locus YOR265W, strain rbl2, active compounds read low 1.03 | S. cerevisiae deletion strains, locus YOR270C, strain vph1, active compounds read low 0.943 | S. cerevisiae deletion strains, locus YOR290C, strain snf2, active compounds read low 0.987 | S. cerevisiae deletion strains, locus YOR316C, strain cot1, active compounds read low 1.01 | S. cerevisiae deletion strains, locus YPL051W, strain arl3, active compounds read low 0.988 | S. cerevisiae deletion strains, locus YPL055C, strain LGE1, active compounds read low 0.974 | S. cerevisiae deletion strains, locus YPL078C, strain atp4, active compounds read low 0.959 | S. cerevisiae deletion strains, locus YPL106C, strain sse1, active compounds read low 1.03 | S. cerevisiae deletion strains, locus YPL240C, strain hsp82, active compounds read low 1.02 | S. cerevisiae deletion strains, locus YPL256C, strain CLN2, active compounds read low 0.968 | S. cerevisiae deletion strains, locus YPR119W, strain clb2, active compounds read low 1.01 | S. cerevisiae deletion strains, locus YPR141C, strain kar3, active compounds read low 1.01 | S. cerevisiae deletion strains, locus YPR163C, strain tif3, active compounds read low 1.02 | S. cerevisiae deletion strains, locus YPR167C, strain met16, active compounds read low 1.01 | S. cerevisiae deletion strains, strain wtn01, active compounds read low 1.01 | S. cerevisiae strains, strain wild type, active compounds read low 0.998
